# Test results reported in PubChem BioAssay AID1159580 (chemical genetic matrix, 2015).
# Hit rate of the full screen: of about 5,500 compounds, about 2,000 (36%) were called active. Roughly 18% stayed inconclusive and do not appear here. The list shows a part of the results. A number with no mark means an inactive call. Cut-off read from the data, not from the text of the source: active = normalized growth mostly below about 0.91 (no sharp cut-off); inconclusive = no clear call, values can overlap the other calls; inactive = mostly above about 0.92.
# Test: chemical genetic growth profiling, strain panel (AID 1159580);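 note: tested at 20 µM; growth read once vehicle control cultures reached saturation at 30 °C; 1 = growth at the plate median or of vehicle wells; lower values mean less growth of the strain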
# Conditions: growth OD
# [1] = S. cerevisiae deletion strains, locus YDL101C, strain DUN1, hits give low values
# [2] = S. cerevisiae deletion strains, locus YHR030C, strain SLT2, hits give low values
# [3] = S. cerevisiae deletion strains, locus YJR075W, strain HOC1, hits give low values
# [4] = S. cerevisiae deletion strains, locus YMR263W, strain SAP30, hits give low values
# [5] = S. cerevisiae deletion strains, locus YNL153C, strain GIM3, hits give low values
# [6] = S. cerevisiae deletion strains, locus YPL241C, strain CIN2, hits give low values
compound,measurement,setting,value
Cn1c(CSCCOc2ccccc2)nnc1SCc1ccc(Cl)cc1Cl,normalized growth,"S. cerevisiae deletion strains, locus YAR019C, strain CDC15, hits give low values",0.985
same,normalized growth,"S. cerevisiae deletion strains, locus YBL105C, strain PKC1, hits give low values",0.982
same,normalized growth,"S. cerevisiae deletion strains, locus YBR135W, strain CKS1, hits give low values",0.98
same,normalized growth,"S. cerevisiae deletion strains, locus YBR136W, strain MEC1, hits give low values",0.98
same,normalized growth,"S. cerevisiae deletion strains, locus YBR160W, strain CDC28, hits give low values",0.98
same,normalized growth,"S. cerevisiae deletion strains, locus YDL017W, strain CDC7, hits give low values",0.986
same,normalized growth,"S. cerevisiae deletion strains, locus YDL028C, strain MPS1, hits give low values",0.992
same,normalized growth,[1],0.995
same,normalized growth,"S. cerevisiae deletion strains, locus YDL108W, strain KIN28, hits give low values",0.986
same,normalized growth,"S. cerevisiae deletion strains, locus YDL132W, strain cdc53, hits give low values",0.968
same,normalized growth,"S. cerevisiae deletion strains, locus YDL214C, strain PRR2, hits give low values",0.984
same,normalized growth,"S. cerevisiae deletion strains, locus YDR052C, strain DBF4, hits give low values",0.982
same,normalized growth,"S. cerevisiae deletion strains, locus YDR054C, strain cdc34, hits give low values",0.985
same,normalized growth,"S. cerevisiae deletion strains, locus YDR226W, strain ADK1, hits give low values",0.971
same,normalized growth,"S. cerevisiae deletion strains, locus YDR477W, strain SNF1, hits give low values",1.02
same,normalized growth,"S. cerevisiae deletion strains, locus YER123W, strain YCK3, hits give low values",0.98
same,normalized growth,"S. cerevisiae deletion strains, locus YER133W, strain GLC7, hits give low values",1
same,normalized growth,"S. cerevisiae deletion strains, locus YFL009W, strain cdc4, hits give low values",0.983
same,normalized growth,"S. cerevisiae deletion strains, locus YFL029C, strain CAK1, hits give low values",0.99
same,normalized growth,"S. cerevisiae deletion strains, locus YFR003C, strain YPI1, hits give low values",0.987
same,normalized growth,"S. cerevisiae deletion strains, locus YFR019W, strain FAB1, hits give low values",0.946
same,normalized growth,"S. cerevisiae deletion strains, locus YFR028C, strain CDC14, hits give low values",0.989
same,normalized growth,"S. cerevisiae deletion strains, locus YGR040W, strain KSS1, hits give low values",1.01
same,normalized growth,"S. cerevisiae deletion strains, locus YGR052W, strain FMP48, hits give low values",1.12
same,normalized growth,"S. cerevisiae deletion strains, locus YGR092W, strain DBF2, hits give low values",0.984
same,normalized growth,[2],0.829 (active)
same,normalized growth,"S. cerevisiae deletion strains, locus YHR079C, strain IRE1, hits give low values",0.97
same,normalized growth,"S. cerevisiae deletion strains, locus YHR082C, strain KSP1, hits give low values",1.02
same,normalized growth,"S. cerevisiae deletion strains, locus YHR205W, strain SCH9, hits give low values",0.969
same,normalized growth,"S. cerevisiae deletion strains, locus YIL147C, strain SLN1, hits give low values",0.985
same,normalized growth,"S. cerevisiae deletion strains, locus YJL095W, strain BCK1, hits give low values",0.911
same,normalized growth,"S. cerevisiae deletion strains, locus YJL128C, strain PBS2, hits give low values",0.905
same,normalized growth,"S. cerevisiae deletion strains, locus YJL157C, strain FAR1, hits give low values",1.01
same,normalized growth,"S. cerevisiae deletion strains, locus YJR016C, strain ILV3, hits give low values",0.982
same,normalized growth,"S. cerevisiae deletion strains, locus YJR066W, strain TOR1 (second series), hits give low values",0.977
same,normalized growth,"S. cerevisiae deletion strains, locus YJR066W, strain TOR1, hits give low values",0.995
same,normalized growth,"S. cerevisiae deletion strains, locus YKL048C, strain ELM1, hits give low values",0.963
same,normalized growth,"S. cerevisiae deletion strains, locus YKL067W, strain YNK1, hits give low values",0.994
same,normalized growth,"S. cerevisiae deletion strains, locus YKL101W, strain HSL1, hits give low values",0.981
same,normalized growth,"S. cerevisiae deletion strains, locus YKL193C, strain SDS22, hits give low values",0.998
same,normalized growth,"S. cerevisiae deletion strains, locus YKL203C, strain TOR2, hits give low values",1.07
same,normalized growth,"S. cerevisiae deletion strains, locus YLR113W, strain HOG1, hits give low values",1
same,normalized growth,"S. cerevisiae deletion strains, locus YLR133W, strain CKI1, hits give low values",0.982
same,normalized growth,"S. cerevisiae deletion strains, locus YLR403W, strain SFP1, hits give low values",1.01
same,normalized growth,"S. cerevisiae deletion strains, locus YML070W, strain DAK1, hits give low values",1
same,normalized growth,"S. cerevisiae deletion strains, locus YMR001C, strain CDC5, hits give low values",0.988
same,normalized growth,"S. cerevisiae deletion strains, locus YMR205C, strain PFK2 (second series), hits give low values",0.994
same,normalized growth,"S. cerevisiae deletion strains, locus YMR277W, strain FCP1, hits give low values",0.989
same,normalized growth,"S. cerevisiae deletion strains, locus YNL006W, strain LST8, hits give low values",0.99
same,normalized growth,"S. cerevisiae deletion strains, locus YNL020C, strain ARK1, hits give low values",0.974
same,normalized growth,"S. cerevisiae deletion strains, locus YNL161W, strain CBK1, hits give low values",0.98
same,normalized growth,"S. cerevisiae deletion strains, locus YNL183C, strain NPR1, hits give low values",0.996
same,normalized growth,"S. cerevisiae deletion strains, locus YNL207W, strain RIO2, hits give low values",1
same,normalized growth,"S. cerevisiae deletion strains, locus YNL222W, strain SSU72, hits give low values",0.984
same,normalized growth,"S. cerevisiae deletion strains, locus YNL307C, strain MCK1 (second series), hits give low values",0.96
same,normalized growth,"S. cerevisiae deletion strains, locus YOL078W, strain AVO1, hits give low values",0.994
same,normalized growth,"S. cerevisiae deletion strains, locus YOL136C, strain PFK27, hits give low values",0.988
same,normalized growth,"S. cerevisiae deletion strains, locus YOR061W, strain CKA2, hits give low values",1
same,normalized growth,"S. cerevisiae deletion strains, locus YOR119C, strain RIO1, hits give low values",1.14
same,normalized growth,"S. cerevisiae deletion strains, locus YOR231W, strain MKK1, hits give low values",0.992
same,normalized growth,"S. cerevisiae deletion strains, locus YOR329C, strain SCD5, hits give low values",0.986
same,normalized growth,"S. cerevisiae deletion strains, locus YPL031C, strain PHO85, hits give low values",1.03
same,normalized growth,"S. cerevisiae deletion strains, locus YPL153C, strain RAD53, hits give low values",1.03
same,normalized growth,"S. cerevisiae deletion strains, locus YPL204W, strain HRR25, hits give low values",1.04
same,normalized growth,"S. cerevisiae deletion strains, locus YPL209C, strain IPL1, hits give low values",0.99
same,normalized growth,"S. cerevisiae deletion strains, locus YPL256C, strain CLN2, hits give low values",0.979
same,normalized growth,"S. cerevisiae deletion strains, locus YPR025C, strain CCL1, hits give low values",0.986
same,normalized growth,"S. cerevisiae deletion strains, locus YPR106W, strain ISR1, hits give low values",0.982
same,normalized growth,"S. cerevisiae deletion strains, locus YPR111W, strain DBF20, hits give low values",0.969
same,normalized growth,"S. cerevisiae deletion strains, strain NNK1, hits give low values",0.983
same,normalized growth,"S. cerevisiae deletion strains, strain TSCII, hits give low values",0.988
O=S(=O)(O)C1CCNCC1,normalized growth,"S. cerevisiae deletion strains, locus YAL040C, strain CLN3, hits give low values",0.981
same,normalized growth,"S. cerevisiae deletion strains, locus YCL061C, strain MRC1 (second series), hits give low values",1
same,normalized growth,"S. cerevisiae deletion strains, locus YDR363W, strain ESC2, hits give low values",0.943
same,normalized growth,"S. cerevisiae deletion strains, locus YER002W, strain NOP16, hits give low values",1
same,normalized growth,[3],1.01
same,normalized growth,[4],0.997
same,normalized growth,"S. cerevisiae deletion strains, locus YMR307W, strain GAS1, hits give low values",0.991
same,normalized growth,[5],1.02
same,normalized growth,"S. cerevisiae deletion strains, locus YNL175C, strain NOP13, hits give low values",0.995
same,normalized growth,"S. cerevisiae deletion strains, locus YNL197C, strain WHI3, hits give low values",0.995
same,normalized growth,"S. cerevisiae deletion strains, locus YNL224C, strain SQS1, hits give low values",0.995
same,normalized growth,"S. cerevisiae deletion strains, locus YOR083W, strain WHI5 (second series), hits give low values",0.993
same,normalized growth,[6],1
CN(/N=C\c1ccccc1)c1ncc(C(F)(F)F)cc1Cl,normalized growth,"S. cerevisiae deletion strains, locus YAL013W, strain DEP1, hits give low values",0.975
same,normalized growth,"S. cerevisiae deletion strains, locus YBR229C, strain ROT2, hits give low values",0.949
same,normalized growth,"S. cerevisiae deletion strains, locus YCL061C, strain MRC1, hits give low values",0.989
same,normalized growth,[1],0.96
same,normalized growth,"S. cerevisiae deletion strains, locus YDL134C, strain PPH21, hits give low values",0.988
same,normalized growth,"S. cerevisiae deletion strains, locus YDR150W, strain NUM1, hits give low values",0.897
same,normalized growth,"S. cerevisiae deletion strains, locus YEL061C, strain CIN8, hits give low values",0.938
same,normalized growth,"S. cerevisiae deletion strains, locus YGR078C, strain PAC10, hits give low values",0.934
same,normalized growth,[2],0.392 (active)
same,normalized growth,"S. cerevisiae deletion strains, locus YHR087W, strain rtc3, hits give low values",0.905 (active)
same,normalized growth,"S. cerevisiae deletion strains, locus YJR043C, strain POL32, hits give low values",0.99
same,normalized growth,[3],0.921
same,normalized growth,"S. cerevisiae deletion strains, locus YLR039C, strain RIC1, hits give low values",0.89
same,normalized growth,"S. cerevisiae deletion strains, locus YLR058C, strain SHM2 (second series), hits give low values",0.953
same,normalized growth,"S. cerevisiae deletion strains, locus YLR085C, strain ARP6, hits give low values",0.775 (active)
same,normalized growth,"S. cerevisiae deletion strains, locus YLR262C, strain YPT6, hits give low values",0.88
same,normalized growth,"S. cerevisiae deletion strains, locus YML094W, strain GIM5, hits give low values",0.929
same,normalized growth,"S. cerevisiae deletion strains, locus YMR219W, strain ESC1, hits give low values",0.978
same,normalized growth,[4],0.99
same,normalized growth,[5],0.984
same,normalized growth,"S. cerevisiae deletion strains, locus YNL298W, strain CLA4 (second series), hits give low values",0.949
same,normalized growth,"S. cerevisiae deletion strains, locus YNL322C, strain KRE1, hits give low values",0.974
same,normalized growth,"S. cerevisiae deletion strains, locus YNR030W, strain Alg12, hits give low values",0.89
same,normalized growth,"S. cerevisiae deletion strains, locus YPL055C, strain LGE1, hits give low values",0.901
same,normalized growth,[6],1.02
same,normalized growth,"S. cerevisiae deletion strains, locus YPR135W, strain CTF4, hits give low values",0.907
same,normalized growth,"S. cerevisiae strains, strain wild type, hits give low values",0.98
